Screens as filed in PubChem BioAssay.
HIF-2a block: inhibitors of HIF-2a | inhibition, % at 18.8 µM | 360,000 tested, 0.72% active | 786-0 RCC cells HIF-2a reporter, luciferase luminescence, overnight;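 active means inhibition of the luminescence signal of 40% or more relative to plate controls, in a single-dose primary screen at 18.75 µM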
KKLEB tox: CF airway cell cytotoxicity counter-screen; activity change (cytotoxicity), % at 5 µM; KKLEB CF airway cells viability, ATPlite luminescence, overnight; stronger effect = lower value; cells stimulated with P. aeruginosa culture filtrate; 360,000 tested, 0.36% active;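 active means corrected activity change at or below -50% at 5 µM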
Peg3 promoter: Peg3 promoter activity inhibition; HeLa PEG-Prom luciferase reporter, luminescence, overnight; inhibition, % at 20 µM; 360,000 tested, 1.7% active;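 active means inhibition of at least 50% at 20 µM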
CF NFkB block: cystic fibrosis NF-kB activation inhibition; KKLEB NF-kB-GFP reporter, PAF-induced, GFP fluorescence overnight; 360,000 tested, 0.86% active; inhibition, % at 5 µM;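 active means at least 50% inhibition at 5 µM, scaled per plate between neutral and stimulator controls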;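 further: PAF is a Pseudomonas aeruginosa culture filtrate used as stimulus; plate controls were PAF-stimulated DMSO wells for no effect and unstimulated DMSO wells for full effect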
TRPM1 prom inh: reduces MITF-dependent TRPM1 promoter luciferase signal | SK-MEL-5 TRPM1 promoter luciferase, 24 h | inhibition, % at 12.5 µM | 330,000 tested, 0.83% active | AID 488899;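 active means mean inhibition across replicates of 60% or more, whatever share of single replicates reaches that level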
ABHD5 PLIN5 PPI: inhibitors of human ABHD5-perilipin-5 interaction. Split G. princeps luciferase complementation, luminescence, 4 h. inhibition, % at 4 µM. 360,000 tested, 0.78% active. Q00G26+Q8WTS1;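 active means inhibition above the mean inhibition across every tested compound plus 3 SD, cut at about 22% in these data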;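 further: 0% = DMSO only wells and the 100% control is not disclosed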
Target sequence (Q00G26 whole entry, looked up): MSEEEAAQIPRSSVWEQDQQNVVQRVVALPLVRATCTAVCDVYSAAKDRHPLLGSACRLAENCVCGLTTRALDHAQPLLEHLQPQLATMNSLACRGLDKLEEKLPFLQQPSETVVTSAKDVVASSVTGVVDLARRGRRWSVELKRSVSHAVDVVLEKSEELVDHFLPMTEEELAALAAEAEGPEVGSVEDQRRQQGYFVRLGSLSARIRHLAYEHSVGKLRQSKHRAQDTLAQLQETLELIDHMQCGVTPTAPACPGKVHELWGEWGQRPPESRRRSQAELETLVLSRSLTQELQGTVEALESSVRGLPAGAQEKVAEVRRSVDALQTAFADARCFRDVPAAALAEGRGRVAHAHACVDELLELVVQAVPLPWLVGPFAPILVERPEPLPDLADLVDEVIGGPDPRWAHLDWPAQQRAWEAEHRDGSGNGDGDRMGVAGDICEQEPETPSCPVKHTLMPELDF
Target sequence (Q8WTS1 whole entry, looked up): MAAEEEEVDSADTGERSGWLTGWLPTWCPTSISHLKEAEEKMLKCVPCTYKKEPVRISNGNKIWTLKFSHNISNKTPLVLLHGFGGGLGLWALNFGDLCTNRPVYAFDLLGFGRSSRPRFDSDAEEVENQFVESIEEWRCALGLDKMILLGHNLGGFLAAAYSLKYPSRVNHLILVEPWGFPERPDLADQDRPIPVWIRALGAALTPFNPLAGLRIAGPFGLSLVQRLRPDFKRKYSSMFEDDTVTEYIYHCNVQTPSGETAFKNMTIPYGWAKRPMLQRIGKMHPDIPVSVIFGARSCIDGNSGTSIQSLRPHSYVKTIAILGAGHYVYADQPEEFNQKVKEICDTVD
The depositor's hits bear a star; ! = not confirmed by another sample. Most compounds without a hit are left out; they make up all but 3% or so of the library.

Screening O=C1OC(c2ccc(Cl)cc2)/C(=C(/O)c2ccccc2)C1=O (stereo unspecified) returned HIF-2a block -30, KKLEB tox 0, Peg3 promoter -33, CF NFkB block -9, TRPM1 prom inh 5 and ABHD5 PLIN5 PPI 23*.
`COC(=O)C=C1CCC2C3CCC4=CC(=O)CCC4(C)C3C(=O)CC12C` (stereo unspecified) gave HIF-2a block 3, KKLEB tox -13, Peg3 promoter 3, CF NFkB block 2, TRPM1 prom inh -11 and ABHD5 PLIN5 PPI -2.
For COc1ccc(CNCCc2ccc(Cl)cc2)cc1OCc1ccccc1 the results were HIF-2a block 12, KKLEB tox -5, Peg3 promoter 78*, CF NFkB block 6, TRPM1 prom inh 5 and ABHD5 PLIN5 PPI 9.
Cc1ccc(NC(=O)COC(=O)c2ccc(CN3CCCC3=O)cc2)cc1C was read as HIF-2a block 4, KKLEB tox 0, Peg3 promoter 6, CF NFkB block 16, TRPM1 prom inh -18 and ABHD5 PLIN5 PPI 12.
For N#Cc1ccc(Nc2nc(-c3ccc(O)cc3O)cs2)cc1C(F)(F)F the results were HIF-2a block -59, KKLEB tox 10, Peg3 promoter 103*, CF NFkB block 6, TRPM1 prom inh -11 and ABHD5 PLIN5 PPI -32.
For CC(C)c1ccc2c(c1)CC[C@H]1[C@](C)(CN)CCC[C@]21C the results were HIF-2a block -68, KKLEB tox -17, Peg3 promoter 90*!, CF NFkB block 21, TRPM1 prom inh 102*! and ABHD5 PLIN5 PPI 1.
CCCCn1c(N)c(N(CC(C)C)C(=O)c2ccc(F)c(S(=O)(=O)N3CCOCC3)c2)c(=O)[nH]c1=O was read as HIF-2a block 22, KKLEB tox 5, Peg3 promoter 8, CF NFkB block 12, TRPM1 prom inh -1 and ABHD5 PLIN5 PPI -6.
For O=CC1=C(N2CCOCC2)/C(=C\c2ccccc2)CC1 the results were HIF-2a block -1, KKLEB tox 6, Peg3 promoter 5, CF NFkB block -3, TRPM1 prom inh -7 and ABHD5 PLIN5 PPI 22*.
`COc1ccc(CNn2c(-c3cccs3)nc3ccccc3c2=O)cc1OC` gave HIF-2a block -3, KKLEB tox -13, Peg3 promoter 53*, CF NFkB block -14, TRPM1 prom inh -1 and ABHD5 PLIN5 PPI 0.
CCOc1ccccc1NC(=O)C(OC(=O)c1cnccn1)c1ccccc1 (stereo unspecified) was read as HIF-2a block 4, KKLEB tox -7, Peg3 promoter -12, CF NFkB block 8, TRPM1 prom inh -2 and ABHD5 PLIN5 PPI 0.
For C=CCN=C1NN=C(c2cc(C)n(CCOC)c2C)CS1 the results were HIF-2a block 47*, KKLEB tox 8, Peg3 promoter -15, CF NFkB block 9, TRPM1 prom inh 24 and ABHD5 PLIN5 PPI 1.
Screening CCOC(=O)Cc1c(C)nc2c(-c3cccc(Br)c3)c[nH]n2c1=O returned HIF-2a block 3, KKLEB tox -11, Peg3 promoter 58*, CF NFkB block -4, TRPM1 prom inh 3 and ABHD5 PLIN5 PPI 1.
`CC(=O)Nc1ccc(NC(=O)Cc2ccc(-c3ccccc3)cc2)cc1` gave HIF-2a block 3, KKLEB tox -7, Peg3 promoter 2, CF NFkB block -7, TRPM1 prom inh 2 and ABHD5 PLIN5 PPI -3.
For CC(C)(C)OC(=O)NN1CC(=O)N2Cc3ccccc3C[C@@H]2C1=O the results were HIF-2a block 7, KKLEB tox -2, Peg3 promoter 8, CF NFkB block -3, TRPM1 prom inh 1 and ABHD5 PLIN5 PPI -4.
CN(O)/C=C1\C(=O)Nc2ccccc21 was read as HIF-2a block 26, KKLEB tox 15, Peg3 promoter 20, CF NFkB block 11, TRPM1 prom inh 21 and ABHD5 PLIN5 PPI -34.
CCc1cc2ccc(C)cc2nc1SCC(=O)Nc1cc(C)on1 was read as HIF-2a block 18, KKLEB tox -4, Peg3 promoter 26, CF NFkB block 13, TRPM1 prom inh 18 and ABHD5 PLIN5 PPI 1.
`Cc1cc2nc(NCCCO)n(CC(=O)c3cc(C(C)(C)C)c(O)c(C(C)(C)C)c3)c2cc1C` gave HIF-2a block -8, KKLEB tox -44, Peg3 promoter 94*, CF NFkB block 41, TRPM1 prom inh -7 and ABHD5 PLIN5 PPI -5.
